Results filed as inconclusive are left out. Active and inactive are the calls of the source. Unless noted, calls follow the shape of the dose curve; as a rule, active = well fitted curve in the direction sought with a large enough effect in the repeat runs; inconclusive = weak or mixed curves; inactive = no such curve, though single readings can be large; an effect the other way counts as inactive or inconclusive.
Assays:
[1] = qHTS assay for small molecules that induce genotoxicity in human embryonic kidney cells expressing luciferase-tagged ATAD5 (AID 651632); also: nearly all actives have a fitted effect of over 15% in size
Summary of the method: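 Quantitative HTS in HEK293T expressing luciferase-tagged ATAD5, whose levels rise upon DNA damage. Exposure ran 16 hr at 37C and 5% CO2, with luminescence read 30 min after Amplite addition at room temperature.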

[2] = qHTS assay for small molecule agonists of the p53 signaling pathway - cell viability (AID 651633; calls by dose curve;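 also: p53RE-bla HCT reporter cells with a stable beta-lactamase p53 reporter; series mostly up to about 83 µM; nearly all actives have a fitted effect of over 30% in size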)
Summary of the method: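 p53RE-bla cells were treated with compound for 16 hours at 37 C. Cytotoxicity was then measured as CellTiter-Glo luminescence after 30 min at room temperature.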

[3] = qHTS assay for small molecules that induce genotoxicity in human embryonic kidney cells expressing luciferase-tagged ATAD5 - cell viability (AID 651634; calls by dose curve; also: nearly all actives have a fitted effect of over 25% in size)
Summary of the method: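 After 15.5 hr incubation with compound at 37C, 5% CO2, HEK293T ATAD5-luciferase cells received CellTiter-Fluor reagent; fluorescence intensity was quantified following 30 min at 37C.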

[4] = qHTS assay for small molecule disruptors of the mitochondrial membrane potential - cell viability (AID 720634; calls by dose curve;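 also: human HepG2 liver cancer cells; series mostly up to about 83 µM; nearly all actives have a fitted effect of over 20% in size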)
Summary of the method: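 ATP-based luminescent viability readout (CellTiter-Glo, 30 min, room temperature) in HepG2 cells multiplexed with the m-MPI membrane potential dye; compound exposure lasted 1 hr at 37 C.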

[5] = qHTS assay for small molecule disruptors of the mitochondrial membrane potential (AID 720635)
Summary of the method: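 HepG2 cells exposed to compound 1 hr at 37C, then Mito-MPS dye 30 min. Ratio read of aggregate (540/590 nm) versus monomer (490/535 nm) fluorescence.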

[6] = qHTS assay to test for compound auto fluorescence at 590 nm (red) in HepG2 cells (AID 720674)
Summary of the method: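 Fluorescence at 590 nm emission following 540 nm excitation was recorded from HepG2 wells one hour after compound transfer, with DMSO-only wells as vehicle and Rose Bengal sodium equivalency as the scale.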

[7] = qHTS assay to test for compound auto fluorescence at 535 nm (green) in HepG2 cells (AID 720675)
[8] = qHTS assay to test for compound auto fluorescence at 460 nm (blue) in HEK293 cells (AID 720678)
Summary of the method: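 Blue-channel (Ex/Em 405/460 nm) intensity measured in HEK293 cultures after overnight compound exposure at 37C; signal expressed relative to triamterene. Cells plated 2,000 per well in 10% dialyzed FBS medium and allowed 4-5 hr to attach.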

[9] = qHTS assay to test for compound auto fluorescence at 590 nm (red) in HEK293 cells (AID 720679)
Summary of the method: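 Red-channel autofluorescence (Ex/Em 540/590 nm; Rose Bengal sodium reference) was measured after overnight 37C, 5% CO2 exposure of attached HEK293 cells, 2,000 per well in medium with 10% dialyzed FBS.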
% is scaled to controls: 0 for no effect and ±100 for the full control effect.

CC(C)CO
inactive: outcome [1] | outcome [2] | Potency [3] | outcome [4] | Potency [5] | outcome [6] | outcome [7] | outcome [8] | outcome [9]

N[C@@H](Cc1ccc(O)cc1)C(=O)O
inactive: outcome [1] | outcome [2] | outcome [4] | Potency [5] | outcome [6] | outcome [7] | outcome [8] | outcome [9]

CC(C)[C@H]1CC[C@H](C)C[C@@H]1O
inactive: outcome [1] | outcome [2] | outcome [4] | Potency [5] | outcome [6] | outcome [7] | outcome [8] | outcome [9]

OCCN1CCOCC1
inactive: outcome [1] | outcome [2] | Potency [3] | outcome [6] | outcome [7] | outcome [8] | outcome [9]

CCCC(=O)OCCC(C)CCC=C(C)C (centres undefined)
inactive: outcome [1] | outcome [2] | Potency [3] | Potency [5] | outcome [6] | outcome [7] | outcome [8] | outcome [9]

CC(O)CC(C)O (centres undefined)
inactive: outcome [1] | outcome [2] | Potency [3] | outcome [4] | outcome [6] | outcome [7] | outcome [8] | outcome [9]

O=Cc1ccccc1Cl
inactive: outcome [1] | outcome [2] | Potency [3] | Potency [5] | outcome [6] | outcome [7] | outcome [8] | outcome [9]

Cc1c(NC(=O)c2cccnc2)c(=O)n(-c2ccccc2)n1C
inactive: outcome [1] | outcome [2] | Potency [3] | outcome [4] | Potency [5] | fluorescence, relative to Rose Bengal [6] 0.269% [at 18.6 µM] | fluorescence, % of fluorescein control [7] -0.0361% [at 18.6 µM] | fluorescence, % of triamterene [8] -0.0133% [at 18.6 µM] | fluorescence, % of fluorescent control [9] 0.237% [at 18.6 µM]

Cn1c(=O)c2c(ncn2CCO)n(C)c1=O
inactive: outcome [1] | outcome [2] | Potency [3] | outcome [4] | Potency [5] | outcome [6] | outcome [7] | outcome [8] | outcome [9]

CO[Si](CCCn1c(=O)n(CCC[Si](OC)(OC)OC)c(=O)n(CCC[Si](OC)(OC)OC)c1=O)(OC)OC
inactive: outcome [1] | outcome [2] | outcome [4] | Potency [5] | outcome [6] | outcome [7] | outcome [8] | outcome [9]

CC(=O)OC(C)=O
inactive: outcome [1] | outcome [2] | Potency [3] | outcome [4] | outcome [6] | outcome [7] | outcome [8] | outcome [9]

Cc1ccc(C)c([N+](=O)[O-])c1
inactive: outcome [2] | Potency [3] | Potency [5] | outcome [6] | outcome [7] | outcome [8] | outcome [9]

C[C@H]1[C@@H](c2ccccc2)NC(=O)N1C
inactive: outcome [1] | outcome [4] | outcome [6] | outcome [7] | outcome [8] | outcome [9]

C=CCOC(=O)CCCCCC
inactive: outcome [1] | outcome [2] | outcome [6] | outcome [7] | outcome [8] | outcome [9]

C=CCN1C[C@H](C(=O)N(CCCN(C)C)C(=O)NCC)C[C@@H]2c3cccc4[nH]cc(c34)C[C@H]21
inactive: outcome [1] | outcome [2] | outcome [4] | outcome [6] | outcome [7] | outcome [8] | outcome [9]

CC(C)NCC(O)c1ccc2ccccc2c1 (centres undefined)
inactive: outcome [2] | Potency [3] | Potency [5] | outcome [6] | outcome [7] | outcome [8] | outcome [9]

O/N=C/C=N/O
inactive: outcome [2] | Potency [3] | outcome [4] | Potency [5] | outcome [6] | outcome [7] | outcome [8] | outcome [9]

CC1=C(C(=O)O)N2C(=O)[C@@H](NC(=O)[C@H](N)C3=CCC=CC3)[C@H]2SC1
inactive: outcome [1] | Potency [3] | outcome [4] | Potency [5] | outcome [6] | outcome [7] | outcome [8] | outcome [9]

O=C(O)CNC(=O)CNC(=O)CNC(=O)CSC(=O)c1ccccc1
inactive: outcome [2] | outcome [4] | Potency [5] | outcome [6] | outcome [7] | outcome [8] | outcome [9]

C/C=C(\C)C(=O)OCCc1ccccc1
inactive: outcome [1] | outcome [2] | outcome [4] | outcome [6] | outcome [7] | outcome [8] | outcome [9]

COc1ccc2c(c1)c1c3n2CCN(C)C3=NCC1
inactive: outcome [4] | Potency [5] | outcome [6] | outcome [7] | outcome [8] | outcome [9]
